Each structure is given as a SMILES string. The whole screen tested about 140,000 compounds, of which about 680 (0.49%) were called active. Cut-off read from the data, not from the text of the source: active = activation above about 5% (passing the limit was not always enough); inactive = the rest. Many of the other results were omitted from the sample, so actives are more common in it than they were.

Galanin receptor type 2 (Homo sapiens), sequence (O43603 whole entry, looked up): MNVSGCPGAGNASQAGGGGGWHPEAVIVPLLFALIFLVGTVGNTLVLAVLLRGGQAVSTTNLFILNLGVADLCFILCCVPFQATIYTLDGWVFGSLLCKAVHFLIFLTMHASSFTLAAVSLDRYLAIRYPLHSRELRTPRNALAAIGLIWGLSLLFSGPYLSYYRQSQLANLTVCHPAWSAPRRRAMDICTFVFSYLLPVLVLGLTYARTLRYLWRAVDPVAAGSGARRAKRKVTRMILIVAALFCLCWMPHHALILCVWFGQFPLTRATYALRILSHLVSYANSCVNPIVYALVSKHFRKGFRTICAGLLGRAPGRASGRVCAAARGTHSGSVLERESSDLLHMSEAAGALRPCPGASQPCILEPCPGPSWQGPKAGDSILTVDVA

The experiment has as its target Galanin receptor type 2 (Homo sapiens) (UniProt O43603). The experiment is described as follows: GALR2 receptor agonists, primary screen, cell-based (AID 803).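 Note: 0% = vehicle buffer wells and 100% = reference agonist at full effect.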 Conditions: GALR2-expressing cells, agonist activation read-out; hits give high values; concentration not given here.
With `O=C1NC(=O)N(c2ccc(F)cc2)C(=O)/C1=C/c1ccc2c(c1)CCCN2Cc1ccccc1`, the activation is -0.69% (inactive).

Regarding `CC(=O)c1c(C)n(C(C)C)c2ccc(O)cc12`, the activation was 0.6% (inactive).

Consider `CCOC(=O)c1c(N)n(CCN2CCOCC2)c2nc3ccccc3nc12`, for which the activation is 1.16% (inactive).

For `Cc1ccc(-n2c(-c3ccc([N+](=O)[O-])cc3)nc3ccccc3c2=O)cc1`, the activation is -0.79% (inactive).

Regarding `Cc1cccc(N2C(=O)NC(=O)/C(=C\c3cnn(-c4ccccc4)c3)C2=O)c1`, the activation is 34.2% (active).

For `CN1CCN(C(=S)SCC(=O)Nc2ccc(Cl)cc2C(=O)c2ccccc2)CC1`, the activation was -0.06% (inactive).

As for `CCOP(=O)(OCC)C(NC(=O)c1ccc(C)cc1)C(Cl)(Cl)Cl` (stereo not given), the activation is -0.73% (inactive).

In the case of `CCOC(=O)c1c(N)n(Cc2ccccc2)c2nc3ccccc3nc12`, the activation was -0.61% (inactive).

Take `COc1cc(Cn2c(N)c(C(=O)NCc3ccco3)c3nc4ccccc4nc32)cc(OC)c1OC`: the activation was 25% (active).

With `COc1c(O)ccc2c1-c1c3c(cc4c1C(C2)N(C)CC4)OCO3` (stereo not given), the activation was -1.66% (inactive).
